Reference: PubChem BioAssay (Tox21)
Results filed as inconclusive are left out. Where a call stands in place of a potency, no number is given. Unmarked numbers belong to inactive results. Activity calls are given as the source filed them. Calls come from the whole dose curve.

Experiment: qHTS assay for small molecule agonists of the antioxidant response element (ARE) signaling pathway - cell viability counter screen (AID 743203); note: nearly all actives have a fitted effect of over 55% in size
Conditions: ARE-bla HepG2 viability, CellTiter-Glo luminescence, 16 h; series mostly up to 73.3 µM
Text: National Center for Advancing Translational Sciences [NCATS]
NIH Chemical Genomics Center [NCGC]
U.S. Environmental Protection Agency [EPA]
National Institutes of Environmental Health Sciences [NIEHS]
National Toxicology Program [NTP]
U.S. Food and Drug Administration [FDA]
Oxidative stress has been implicated in the pathogenesis of a variety of diseases ranging from cancer to neurodegeneration. The antioxidant response element (ARE) signaling pathway plays an important role in the amelioration of oxidative stress. The CellSensor ARE-bla HepG2 cell line (Invitrogen) can be used for analyzing the Nrf2/antioxidant response signaling pathway. Nrf2 (NF-E2-related factor 2) and Nrf1 are transcription factors that bind to AREs and activate these genes. The CellSensor ARE-bla Hep G2 cell line contains a beta-lactamase reporter gene under control of the Antioxidant Response Element (ARE) stably integrated into HepG2 cells. The activation of the report gene under culture conditions can be detected by fluorescence intensity. This cell line has been used to screen the Tox21 10K compound library to identify agonists that induce oxidative stress. The cytotoxicity of the Tox21 compound library against the ARE-bla cell line was tested in parallel by measuring the cell viability using CellTiter-Glo assay (Promega, Madison, WI) in the same wells.
Tox21 Assay Protocol Summary:
ARE-bla HepG2 cells were dispensed at 2,000 cells/5 ul/well in 1536-well white wall/solid bottom plates using a Multidrop Combi (ThermoFisher Scientific, Waltham, MA) dispenser. After the assay plates were incubated at 37C/5% CO2 for 5 hrs, 23 nL of compounds dissolved in DMSO, positive controls or DMSO only was transferred to the assay plate by a pintool work station (Kalypsys, San Diego, CA). The plates were incubated at 37C/5% CO2 for 16 hrs, followed by addition of 4 ul/well of CellTiter-Glo reagent into the assay plates using a Flying Reagent Dispenser (Aurora Discovery, San Diego, CA). After 30 min incubation at room temperature, the luminescence intensity in the assay plates was measured using a ViewLux (PerkinElmer, Shelton, CT) plate reader.
Potency is the fitted concentration of half-maximal effect.

Structure (SMILES) | Potency | viability change, negative = cytotoxic
CNC1CCCN(c2c(F)cc3c(=O)c(C(=O)O)cn(C4CC4)c3c2OC)C1 (stereo not given) | inactive | 
O=C(NC(Cc1cc(=O)[nH]c2ccccc12)C(=O)O)c1ccc(Cl)cc1 (stereo not given) | inactive | 
Cc1cc([N+](=O)[O-])ccc1N | inactive | 
COc1cc(OC)c2ccc(=O)oc2c1 | inactive | 
CC(C)COC(=O)COc1cc(Cl)c(Cl)cc1Cl | inactive | 
Nc1nc2ccc(OC(F)(F)F)cc2s1 | inactive | 
COc1ccc(-c2cc(C(F)F)nn2-c2ccc(S(N)(=O)=O)cc2)cc1F | inactive | 
FC(F)(F)C(F)(F)C(F)(F)C(F)(F)CCI | inactive | 
CC(C)C(=O)OCCOc1ccccc1 | inactive | 
COc1ccc(-c2cc(=S)ss2)cc1 | inactive | 
C=CC(=O)NC(C)C | inactive | 
O=C(O)CO | inactive | 
Nc1nc(-c2ccc([N+](=O)[O-])cc2)cs1 | inactive | 
CCOC(=O)Oc1ccc(CCNC(=O)[C@H](CCSC)NC(C)=O)cc1OC(=O)OCC | inactive | 
CCN(CC)C(=O)/C(C#N)=C/c1cc(O)c(O)c([N+](=O)[O-])c1 | inactive | 
CC(O)Cn1cnc2c1c(=O)n(C)c(=O)n2C (stereo not given) | inactive | 
c1ccc(CCCc2ccncc2)cc1 | inactive | 
CN1C(CSCC(F)(F)F)Nc2cc(Cl)c(S(N)(=O)=O)cc2S1(=O)=O (stereo not given) | inactive | 
CC(C)N(C)C | inactive | 
Nc1c(Cl)cc(Cl)cc1[N+](=O)[O-] | inactive | 

Structure (SMILES) | Potency | viability change, negative = cytotoxic
CC(C)C(O)C(C)(C)CO (stereo not given) | inactive | 
COC(OC)OC | inactive | 
CC(C)OC(=O)c1ccccc1C(=O)OC(C)C | inactive | 
Cc1ccc(NC(=O)N(C)C)cc1NC(=O)N(C)C | inactive | 
BrC(Br)C(Br)Br | inactive | 
CC1=CC[C@@H]2C[C@H]1C2(C)C |  | -20.1% [at 18.1 µM]
COc1ccc(C(=O)NCc2ccc(OCCN(C)C)cc2)cc1OC | inactive | 
COC(C)(C)OC | inactive | 
O=C(c1ccccc1)C1CCC1 | inactive | 
O=C(O)CCCc1c[nH]c2ccccc12 | inactive | 
CC12CC3CC(C)(C1)CC(N)(C3)C2 | inactive | 
C=CC(=O)O | inactive | 
CC(C)(C(=O)c1cccnc1)c1cccnc1 | inactive | 
CCN(CC)CCOC(=O)C(c1ccccc1)c1ccccc1 | inactive | 
COc1cc(NCc2ccc3nc(N)nc(N)c3c2C)cc(OC)c1OC | 0.0376 µM (active) | 
CCCCCCC(O)CCOC(C)=O (stereo not given) | inactive | 
COc1cc(NS(=O)(=O)c2ccc(N)cc2)nc(C)n1 | inactive | 
O=C(C(=O)c1ccco1)c1ccco1 | inactive | 
O=C(O)CCC(=O)c1ccc(-c2ccccc2)cc1 | inactive | 
CCCCCCCC(=O)OCCCCCC | inactive | 
